# Like-named read-outs stand apart in the source and are kept apart here.
# What was measured:
# Design in all cases: species or system human, MV4-11 + K-562 + COLO205 + SK-N-BE2 + OVCAR-8
# ATM = details: read-out: apparent Kd, n = 1
# CDC42BPG = details: read-out: apparent Kd; compound concentrations: 100 nM and 1000 nM (sheet 'Samples'), CATDS: 0.370471808138506; n = 1
# AKT2 = details: read-out: apparent Kd, compound concentrations: 100 nM and 1000 nM (sheet 'Samples'), n = 1
# MAP2K3 = details: read-out: apparent Kd; compound concentrations: 100 nM and 1000 nM (sheet 'Samples'), CATDS: 0.58030400025916395; n = 1
# PIM2 = details: read-out: apparent Kd, n = 1
# AKT3 = details: read-out: apparent Kd, n = 1
# CDK16 = details: read-out: apparent Kd, n = 1
# CDK2 = details: read-out: apparent Kd, compound concentrations: 100 nM and 1000 nM (sheet 'Samples'), n = 1
# CDK5 = details: read-out: apparent Kd; compound concentrations: 100 nM and 1000 nM (sheet 'Samples'), CATDS: 0.117408744054376; n = 1
# CDK6 = details: read-out: apparent Kd, n = 1
# CSNK2A1;CSNK2A3 = details: read-out: apparent Kd, compound concentrations: 100 nM and 1000 nM (sheet 'Samples'), n = 1
# CSNK2A2 = details: read-out: apparent Kd, compound concentrations: 100 nM and 1000 nM (sheet 'Samples'), n = 1
# FLT3 = details: read-out: apparent Kd; compound concentrations: 100 nM and 1000 nM (sheet 'Samples'), CATDS: 0.40008712572593402; n = 1
# MYLK3 = details: read-out: apparent Kd; compound concentrations: 100 nM and 1000 nM (sheet 'Samples'), CATDS: 8.3976923453049093E-2; n = 1
# FECH = details: read-out: apparent Kd; compound concentrations: 100 nM and 1000 nM (sheet 'Samples'), CATDS: 0.190744919400651; n = 1
# PIK3CA = details: read-out: apparent Kd; compound concentrations: 100 nM and 1000 nM (sheet 'Samples'), CATDS: 0.27121911823644002; n = 1
# PLK1 = details: read-out: apparent Kd, compound concentrations: 100 nM and 1000 nM (sheet 'Samples'), n = 1
# PRKACG = details: read-out: apparent Kd; compound concentrations: 100 nM and 1000 nM (sheet 'Samples'), CATDS: 0.152371623335085; n = 1
# CDK17 = details: read-out: apparent Kd; compound concentrations:100 nM and 1000 nM (sheet 'Samples'); n = 1
# CDK9 = details: read-out: apparent Kd; compound concentrations:100 nM and 1000 nM (sheet 'Samples'); n = 1
# CDKL5 = details: read-out: apparent Kd, n = 1
# GSK3A = details: read-out: apparent Kd, n = 1
# GSK3B = details: read-out: apparent Kd, n = 1
# ICK = details: read-out: apparent Kd, n = 1
# RIOK2 = details: read-out: apparent Kd, n = 1
# PIK3C3 = details: read-out: apparent Kd; compound concentrations:100 nM and 1000 nM (sheet 'Samples'); n = 1
# MAP2K2 = details: read-out: apparent Kd, n = 1
# SKIV2L2 = details: read-out: apparent Kd; compound concentrations:100 nM and 1000 nM (sheet 'Samples'); n = 1
# FLT4 = details: read-out: apparent Kd; compound concentrations: 100 nM and 1000 nM (sheet 'Samples'), CATDS: 0.192292703568538; n = 1
# RIPK2 = details: read-out: apparent Kd; compound concentrations: 100 nM and 1000 nM (sheet 'Samples'), CATDS: 0.39426216370123801; n = 1
# STK10 = details: read-out: apparent Kd; compound concentrations: 100 nM and 1000 nM (sheet 'Samples'), CATDS: 0.17094041462039; n = 1
# DCTPP1 = details: read-out: apparent Kd; compound concentrations:100 nM and 1000 nM (sheet 'Samples'); n = 1
# NQO1 = details: read-out: apparent Kd; compound concentrations:100 nM and 1000 nM (sheet 'Samples'); n = 1
# PRKAG1 = details: read-out: apparent Kd; compound concentrations:100 nM and 1000 nM (sheet 'Samples'); n = 1
# MAPKAPK2 = details: read-out: apparent Kd; compound concentrations: 100 nM and 1000 nM (sheet 'Samples'), CATDS: 0.38970586087063103; n = 1
# STK26 = details: read-out: apparent Kd; compound concentrations: 100 nM and 1000 nM (sheet 'Samples'), CATDS: 0.193816418498372; n = 1
# CDC7 = details: read-out: apparent Kd; compound concentrations: 100 nM and 1000 nM (sheet 'Samples'), CATDS: 6.3073958864856297E-2; n = 1
# CLK2 = details: read-out: apparent Kd; compound concentrations: 100 nM and 1000 nM (sheet 'Samples'), CATDS: 8.0907286547203805E-2; n = 1
# CLK4 = details: read-out: apparent Kd; compound concentrations: 100 nM and 1000 nM (sheet 'Samples'), CATDS: 8.1638299421732605E-2; n = 1
# [1] = compound concentrations:100 nM and 1000 nM (sheet 'Samples')
smiles,measurement,setting,value
CC(C)c1ccc(-c2cc(-c3c[nH]nc3-c3ccccn3)ccn2)cc1 [GW682841X],potency estimated from few doses,"ATM; compound concentrations: 100 nM and 1000 nM (sheet 'Samples'), CATDS: 0.768793574743593",0.216 µM
same,potency estimated from few doses,CDC42BPG,1.22 µM
Nc1c(C(=O)c2ccc(C#CCN3CCOCC3)cc2)cnn1-c1ccc(F)cc1 [RO1153136-000],potency estimated from few doses,AKT2; CATDS: 0.43921962783060797,2.59 µM
same,potency estimated from few doses,MAP2K3,1.47 µM
Cc1ccc(C(=O)NC2CCCCC2)cc1-c1ccc(C(=O)NCC2CC2)cc1 [GW782907X],potency estimated from few doses,AKT2; CATDS: 0.479844173242639,1.85 µM
same,potency estimated from few doses,"PIM2; compound concentrations: 100 nM and 1000 nM (sheet 'Samples'), CATDS: 0.52192336058926703",1.56 µM
NS(=O)(=O)c1ccc(Nc2cc(-c3ccc(O)c(F)c3)n[nH]2)cc1 [GW831091X],potency estimated from few doses,"AKT3; compound concentrations: 100 nM and 1000 nM (sheet 'Samples'), CATDS: 8.6052459279118296E-2",1.69 µM
same,potency estimated from few doses,"CDK16; compound concentrations: 100 nM and 1000 nM (sheet 'Samples'), CATDS: 8.8636413805305694E-2",1.55 µM
same,potency estimated from few doses,CDK2; CATDS: 0.14540297909740599,0.491 µM
same,potency estimated from few doses,CDK5,0.759 µM
same,potency estimated from few doses,"CDK6; compound concentrations: 100 nM and 1000 nM (sheet 'Samples'), CATDS: 8.47728191524936E-2",1.77 µM
same,potency estimated from few doses,CSNK2A1;CSNK2A3; CATDS: 0.11670425999811999,0.77 µM
same,potency estimated from few doses,CSNK2A2; CATDS: 0.126102528289014,0.652 µM
same,potency estimated from few doses,FLT3,0.0992 µM
same,potency estimated from few doses,MYLK3,1.83 µM
COc1cccc(COc2cc(-n3cnc4ccccc43)sc2C(N)=O)c1 [GW804482X],potency estimated from few doses,"ATM; compound concentrations: 100 nM and 1000 nM (sheet 'Samples'), CATDS: 0.32091008376932201",0.21 µM
same,potency estimated from few doses,FECH,0.558 µM
same,potency estimated from few doses,PIK3CA,0.277 µM
same,potency estimated from few doses,PLK1; CATDS: 0.15646266136602699,0.938 µM
same,potency estimated from few doses,PRKACG,1.02 µM
CN1CCC(C(=O)Nc2n[nH]c3nc(-c4ccc(O)cc4)c(Br)cc23)CC1 [SB-732881],potency estimated from few doses,AKT3; [1],1.64 µM
same,potency estimated from few doses,CDK16; [1],0.565 µM
same,potency estimated from few doses,CDK17,0.914 µM
same,potency estimated from few doses,CDK6; [1],1.48 µM
same,potency estimated from few doses,CDK9,0.4 µM
same,potency estimated from few doses,CDKL5; [1],0.852 µM
same,potency estimated from few doses,GSK3A; [1],0.00334 µM
same,potency estimated from few doses,GSK3B; [1],0.0104 µM
same,potency estimated from few doses,ICK; [1],1.23 µM
same,potency estimated from few doses,PIM2; [1],1.66 µM
same,potency estimated from few doses,RIOK2; [1],2.21 µM
Cc1cn2c(=O)cc(N3CCOCC3)nc2n1Cc1cccc(Cl)c1Cl [GSK2334006A],potency estimated from few doses,ATM; [1],0.28 µM
same,potency estimated from few doses,PIK3C3,0.0615 µM
O=C1NC(=O)C(c2ccc(Cl)cc2)=C1Nc1ccc(Cl)c(C(=O)O)c1 [SB-360741],potency estimated from few doses,AKT3; [1],1.53 µM
same,potency estimated from few doses,GSK3A; [1],0.601 µM
same,potency estimated from few doses,GSK3B; [1],1.31 µM
same,potency estimated from few doses,MAP2K2; [1],0.14 µM
same,potency estimated from few doses,SKIV2L2,1.36 µM
COC(=O)Nc1nc2ccc(Oc3ccc(NC(=O)Nc4cc(C(F)(F)F)ccc4F)cc3)cc2s1.Cl [GW693917A],potency estimated from few doses,ATM; [1],0.222 µM
CCS(=O)(=O)c1ccc(OC)c(Nc2nccc(N(C)c3ccc4c(C)n[nH]c4c3)n2)c1.Cl [GW654652C],potency estimated from few doses,"ATM; compound concentrations: 100 nM and 1000 nM (sheet 'Samples'), CATDS: 0.41438416433349501",0.228 µM
same,potency estimated from few doses,FLT4,1.43 µM
same,potency estimated from few doses,RIPK2,0.249 µM
same,potency estimated from few doses,STK10,2.28 µM
CC(C)NC(=O)N1CC[C@H](NC2=Nc3cc(F)ccc3N(CC(F)F)c3ccc(Cl)cc32)C1 [NVS-PAK1-1],potency estimated from few doses,AKT3; [1],1.76 µM
same,potency estimated from few doses,DCTPP1,2.22 µM
same,potency estimated from few doses,NQO1,1.34 µM
same,potency estimated from few doses,PRKAG1,1.74 µM
N#Cc1c(NC(=O)c2ccccc2F)sc2c1CCCC2 [GW572738X],potency estimated from few doses,AKT2; CATDS: 0.30677432174967101,2.34 µM
same,potency estimated from few doses,"CDK6; compound concentrations: 100 nM and 1000 nM (sheet 'Samples'), CATDS: 0.31503634964043797",2.2 µM
same,potency estimated from few doses,MAPKAPK2,1.46 µM
C[C@@H](Oc1cc(-n2cnc3ccc(NC(=O)NC(C)(C)C)cc32)sc1C(N)=O)c1ccccc1Cl [GSK346294A],potency estimated from few doses,AKT2; CATDS: 0.175578596413346,2.32 µM
same,potency estimated from few doses,"MAP2K2; compound concentrations: 100 nM and 1000 nM (sheet 'Samples'), CATDS: 0.187838411723944",1.98 µM
same,potency estimated from few doses,PLK1; CATDS: 0.29940463058405897,0.851 µM
same,potency estimated from few doses,"RIOK2; compound concentrations: 100 nM and 1000 nM (sheet 'Samples'), CATDS: 0.18243724402643599",2.12 µM
same,potency estimated from few doses,STK26,1.85 µM
NS(=O)(=O)c1ccc(N/N=C2\C(=O)Nc3ccc(C(=O)NCCCn4ccnc4)cc32)cc1 [GW290597X],potency estimated from few doses,"ATM; compound concentrations: 100 nM and 1000 nM (sheet 'Samples'), CATDS: 0.20887249405767599",0.232 µM
same,potency estimated from few doses,CDC7,2.22 µM
same,potency estimated from few doses,"CDK16; compound concentrations: 100 nM and 1000 nM (sheet 'Samples'), CATDS: 0.118346075913056",0.55 µM
same,potency estimated from few doses,CDK2; CATDS: 0.141708067448752,0.409 µM
same,potency estimated from few doses,"CDKL5; compound concentrations: 100 nM and 1000 nM (sheet 'Samples'), CATDS: 6.5208173112241197E-2",2.01 µM
same,potency estimated from few doses,CLK2,1.15 µM
same,potency estimated from few doses,CLK4,1.13 µM
same,potency estimated from few doses,CSNK2A1;CSNK2A3; CATDS: 6.6778954653333403E-2,1.87 µM
same,potency estimated from few doses,CSNK2A2; CATDS: 7.8455201722788401E-2,1.24 µM
same,potency estimated from few doses,"GSK3A; compound concentrations: 100 nM and 1000 nM (sheet 'Samples'), CATDS: 7.3699312386452706E-2",1.44 µM
same,potency estimated from few doses,"GSK3B; compound concentrations: 100 nM and 1000 nM (sheet 'Samples'), CATDS: 7.1527025569737807E-2",1.55 µM
same,potency estimated from few doses,"ICK; compound concentrations: 100 nM and 1000 nM (sheet 'Samples'), CATDS: 7.9134779366863195E-2",1.21 µM

# Reference: article PMC11062922 (Nature Chemical Biology, 2023)
